Laboratory results: PubChem BioAssay AID1159580 (chemical genetic matrix, 2015)
In all, about 5,500 compounds went through this assay and about 2,000 (36%) were called active. Inconclusive results (about 18%) are left out. Rule as the data show it: active = normalized growth mostly below about 0.91 (no sharp cut-off); inconclusive = no clear call, values can overlap the other calls; inactive = mostly above about 0.92. The list shows a part of the results.

Test: chemical genetic growth profiling, strain panel (AID 1159580);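 also: tested at 20 µM; growth read once vehicle control cultures reached saturation at 30 °C; 1 = growth at the plate median or of vehicle wells; lower values mean less growth of the strain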
Conditions: growth OD

Measured: normalized growth

C[C@@H]1CC[C@@]2(OC1)OC1C(O)C3C4CC[C@H]5C[C@H](O[C@@H]6O[C@H](CO)[C@H](O[C@@H]7O[C@H](CO)[C@@H](O)[C@H](O[C@@H]8OC[C@@H](O)[C@H](O)[C@H]8O)[C@H]7O[C@@H]7O[C@H](CO)[C@H](O)[C@H](O[C@@H]8O[C@H](CO)[C@@H](O)[C@H](O)[C@H]8O)[C@H]7O)[C@H](O)[C@H]6O)[C@H](O)C[C@]5(C)C4CC[C@]3(C)C1[C@@H]2C (stereo partly specified)
active: S. cerevisiae deletion strains, locus YJR043C, strain POL32, hits give low values 0.0654 | S. cerevisiae deletion strains, locus YJR066W, strain TOR1, hits give low values -0.00057 | S. cerevisiae deletion strains, locus YKL009W, strain mrt4, hits give low values 0.0811 | S. cerevisiae deletion strains, locus YKL068W, hits give low values 0.0538 | S. cerevisiae deletion strains, locus YKL085W, strain MDH1 (second series), hits give low values 0.0597 | S. cerevisiae deletion strains, locus YKL085W, strain MDH1, hits give low values 0.0597 | S. cerevisiae deletion strains, locus YKR001C, strain vps1, hits give low values 0.0628 | S. cerevisiae deletion strains, locus YLR039C, strain RIC1, hits give low values 0.0908 | S. cerevisiae deletion strains, locus YLR058C, strain SHM2, hits give low values 0.0509 | S. cerevisiae deletion strains, locus YLR102C, strain apc9, hits give low values 0.0549 | S. cerevisiae deletion strains, locus YLR113W, strain HOG1, hits give low values 0.124 | S. cerevisiae deletion strains, locus YLR262C, strain YPT6 (second series), hits give low values 0.598 | S. cerevisiae deletion strains, locus YLR262C, strain YPT6, hits give low values 0.112 | S. cerevisiae deletion strains, locus YLR268W, strain sec22, hits give low values 0.0616 | S. cerevisiae deletion strains, locus YLR371W, strain rom2, hits give low values 0.0571 | S. cerevisiae deletion strains, locus YLR418C, strain cdc73, hits give low values 0.0973 | S. cerevisiae deletion strains, locus YML016C, strain PPZ1, hits give low values 0.0492 | S. cerevisiae deletion strains, locus YML032C, strain rad52, hits give low values 0.0633 | S. cerevisiae deletion strains, locus YML124C, strain tub3, hits give low values 0.0557 | S. cerevisiae deletion strains, locus YMR078C, strain ctf18, hits give low values 0.064 | S. cerevisiae deletion strains, locus YMR223W, strain ubp8, hits give low values 0.0562 | S. cerevisiae deletion strains, locus YMR263W, strain SAP30, hits give low values 0.055 | S. cerevisiae deletion strains, locus YMR307W, strain GAS1, hits give low values 0.13 | S. cerevisiae deletion strains, locus YNL067W, strain RPL9B, hits give low values 0.0474 | S. cerevisiae deletion strains, locus YNL153C, strain GIM3, hits give low values 0.0551 | S. cerevisiae deletion strains, locus YNL183C, strain NPR1, hits give low values -0.00129 | S. cerevisiae deletion strains, locus YNL233W, strain BNI4, hits give low values 0.0568 | S. cerevisiae deletion strains, locus YNL250W, strain rad50, hits give low values 0.0602 | S. cerevisiae deletion strains, locus YNL271C, strain bni1, hits give low values 0.0573 | S. cerevisiae deletion strains, locus YNL298W, strain CLA4, hits give low values 0.0588 | S. cerevisiae deletion strains, locus YNL307C, strain MCK1, hits give low values 0.063 | S. cerevisiae deletion strains, locus YNR052C, strain pop2, hits give low values 0.0596 | S. cerevisiae deletion strains, locus YOL006C, strain TOP1, hits give low values 0.131 | S. cerevisiae deletion strains, locus YOL012C, strain htz1 0.172 | S. cerevisiae deletion strains, locus YOL147C, strain pex11, hits give low values 0.0607 | S. cerevisiae deletion strains, locus YOR061W, strain CKA2, hits give low values 0.0464 | S. cerevisiae deletion strains, locus YOR069W, strain VPS5, hits give low values 0.05 | S. cerevisiae deletion strains, locus YOR136W, strain idh2, hits give low values 0.0668 | S. cerevisiae deletion strains, locus YOR144C, strain elg1, hits give low values 0.0588 | S. cerevisiae deletion strains, locus YOR184W, strain ser1, hits give low values 0.0693 | S. cerevisiae deletion strains, locus YOR231W, strain MKK1, hits give low values 0.0965 | S. cerevisiae deletion strains, locus YOR316C, strain cot1, hits give low values 0.0539 | S. cerevisiae deletion strains, locus YPL106C, strain sse1, hits give low values 0.671 | S. cerevisiae deletion strains, locus YPL241C, strain CIN2, hits give low values 0.0482 | S. cerevisiae deletion strains, locus YPL256C, strain CLN2, hits give low values 0.109 | S. cerevisiae deletion strains, locus YPR119W, strain clb2, hits give low values 0.0604 | S. cerevisiae deletion strains, locus YPR141C, strain kar3, hits give low values 0.0605 | S. cerevisiae deletion strains, locus YPR163C, strain tif3, hits give low values 0.0646 | S. cerevisiae deletion strains, locus YPR167C, strain met16, hits give low values 0.0578 | S. cerevisiae deletion strains, strain wtn01, hits give low values 0.0611 | S. cerevisiae strains, strain wild type, hits give low values 0.0496
inactive: S. cerevisiae deletion strains, locus YKL160W, strain elf1, hits give low values 1.01 | S. cerevisiae deletion strains, locus YKR026C, strain gcn3, hits give low values 1.03 | S. cerevisiae deletion strains, locus YKR091W, strain srl3, hits give low values 1.02 | S. cerevisiae deletion strains, locus YLL001W, strain dnm1, hits give low values 0.962 | S. cerevisiae deletion strains, locus YLL026W, hits give low values 1.01 | S. cerevisiae deletion strains, locus YLL041C, strain sdh2, hits give low values 1.02 | S. cerevisiae deletion strains, locus YLR027C, strain aat2, hits give low values 1.01 | S. cerevisiae deletion strains, locus YLR221C, strain rsa3, hits give low values 0.926 | S. cerevisiae deletion strains, locus YLR258W, strain gsy2, hits give low values 1.02 | S. cerevisiae deletion strains, locus YLR320W, strain mms22, hits give low values 0.985 | S. cerevisiae deletion strains, locus YLR342W, strain FKS1, hits give low values 0.991 | S. cerevisiae deletion strains, locus YLR357W, strain rsc2, hits give low values 0.875 | S. cerevisiae deletion strains, locus YLR370C, strain arc18, hits give low values 1.02 | S. cerevisiae deletion strains, locus YLR384C, strain iki3, hits give low values 1.04 | S. cerevisiae deletion strains, locus YML120C, strain ndi1, hits give low values 0.925 | S. cerevisiae deletion strains, locus YMR058W, strain fet3, hits give low values 1.01 | S. cerevisiae deletion strains, locus YMR125W, strain sto1, hits give low values 1.03 | S. cerevisiae deletion strains, locus YMR129W, hits give low values 1.03 | S. cerevisiae deletion strains, locus YMR205C, strain PFK2, hits give low values 0.977 | S. cerevisiae deletion strains, locus YNL071W, strain lat1, hits give low values 1.03 | S. cerevisiae deletion strains, locus YNL209W, strain ssb2, hits give low values 1.03 | S. cerevisiae deletion strains, locus YNL248C, strain rpa49, hits give low values 1.02 | S. cerevisiae deletion strains, locus YNL322C, strain KRE1 (second series), hits give low values 1.04 | S. cerevisiae deletion strains, locus YNR049C, strain mso1, hits give low values 1.03 | S. cerevisiae deletion strains, locus YOR001W, strain rrp6, hits give low values 0.939 | S. cerevisiae deletion strains, locus YOR070C, strain gyp1, hits give low values 1.02 | S. cerevisiae deletion strains, locus YOR080W, strain dia2, hits give low values 1.04 | S. cerevisiae deletion strains, locus YOR083W, strain WHI5, hits give low values 0.974 | S. cerevisiae deletion strains, locus YOR106W, strain vam3, hits give low values 0.919 | S. cerevisiae deletion strains, locus YOR265W, strain rbl2, hits give low values 1.04 | S. cerevisiae deletion strains, locus YOR270C, strain vph1, hits give low values 0.99 | S. cerevisiae deletion strains, locus YOR290C, strain snf2, hits give low values 0.964 | S. cerevisiae deletion strains, locus YPL051W, strain arl3, hits give low values 0.95 | S. cerevisiae deletion strains, locus YPL078C, strain atp4, hits give low values 0.968 | S. cerevisiae deletion strains, locus YPL240C, strain hsp82, hits give low values 1
